Tg IFNy HTS: T. gondii growth inhibition under IFN-gamma; Toxoplasma gondii growth in IFN-gamma-treated host cells; active compounds read low; activity change, negative = inhibition, % (no concentration beside the values); 3.8% of 69,000 active; AID 1259416; in the data active means activity change below about -70%, passing the limit was not always enough;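 further: host cells are HeLa cells infected with Toxoplasma gondii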
* = called active by the depositor; i = inactive; ! = a repeat was not active. The full list was thinned out, with hits kept by preference.

SMILES	Tg IFNy HTS
Cc1c(Cl)cccc1S(=O)(=O)N1CCc2nc(-c3ccccc3)sc2C1	-83*
CNc1ncccc1C(=O)NCC1CCN(Cc2cnc(C)[nH]2)C1 (configuration not stated)	6
CCc1ccc(NC(=O)N2CC[C@H]3CN(Cc4ccncc4)S(=O)(=O)[C@@H]3CC2)cc1	12
Fc1cnc(N2C[C@@H]3COC[C@]3(COCc3ccccn3)C2)nc1	-2
C[C@H](CO)N1C[C@H](C)[C@H](CN(C)S(=O)(=O)c2ccccc2)OCCCC[C@H](C)Oc2ccc(NC(=O)Nc3ccc4c(c3)OCO4)cc2C1=O	108
O=C(CCN1CCCCO1)Nc1cccc(NC(=O)Cc2ccccc2)c1	-5
COc1ccc(CCC(C)NC(=O)C(C)(C)n2cncn2)cc1 (configuration not stated)	-2
Cc1ccc(NC(=O)CN2C(=O)CCc3cc(S(=O)(=O)N4CCCC4)ccc32)cc1C	19
Cc1cc(C)c(S(=O)(=O)NCCc2sc(-c3ccccc3)nc2C)c(C)c1	32
CCCn1nnnc1SCC(=O)N1C(C)CCCC1C (configuration not stated)	-76*
Cc1c(C2CCN(CCc3ccccc3)CC2)noc1-c1ccc(Cl)cc1	-76*!
COC(=O)Cn1c(-c2ccccc2)cn2c3c(=O)n(C)c(=O)n(C)c3nc12	-8
COc1ccc(-c2cc(-c3ccccc3)c(-c3ccccc3)o2)cc1	-16
CC(C)(C)OC(=O)N1CCc2[nH]nc(Nc3ccccc3)c2C1	-5
Cc1ccc(NC(=O)Nc2ccc(-c3nc(-c4ccccc4)co3)cc2)cc1	24
CCOc1ccc(C2c3[nH]c4ccccc4c3CCN2C(=O)c2cc(OC)c(OC)c(OC)c2)cc1 (configuration not stated)	247
CCN(CC)S(=O)(=O)c1ccc2c(c1)cc(C(=O)NCC1CCN(Cc3ccc(C)cc3)C1)n2C (configuration not stated)	-96*
CCN(CC)CCNC(=O)c1ccc(N)cc1	13
Cc1ccc(C)c(-c2coc(-c3ccc(NC(=O)NCc4ccco4)cc3)n2)c1	-18
CC(=O)N1CCC(C(=O)NCc2ccccc2)(N(CCC2=CCCCC2)C(=O)c2ccc(C)cc2)CC1	-64
CC(C)CN1C(=O)CCc2cc(NS(=O)(=O)c3ccccc3F)ccc21	-59
Cc1ccc(C)c(NC(=O)c2c(O)c3cccnc3[nH]c2=O)c1	39
CC(C)NC(=O)N1CC[C@H]2[C@@H]1CCN2Cc1cnn(C)c1	i
CCOc1ccc(NC(=O)c2nc3ccccc3nc2-n2nc(C)cc2C)cc1	-99*
O=C(NC(=O)c1sc2ccccc2c1Cl)c1ccccc1O	-107*
SMILES	Tg IFNy HTS
O=c1[nH]c(NCCO)nc2sc3c(c12)CCCC3	9
CCOC(=O)c1nc(N2CCOCC2)c2ccccc2n1	93
CN(CCSc1ccccc1)Cc1cc2n(n1)CCNC2	-4
COc1cc(NC(=O)CN2CCC3(CC2)N=C(c2cccc(F)c2)C(=O)N3)cc(OC)c1	-31
Cn1c2c(ccc1=O)CCN(C(=O)CCC(=O)O)CC2	6
COc1ccccc1/C=C/CN1CCC2(CC1)C(=O)N(Cc1cccnc1)C(=O)N2C	1
COCC(NCC(=O)Nc1cnccn1)c1ccnn1C (configuration not stated)	20
Cc1[nH]ncc1C(=O)N1CCC(C2CCCCN2C(=O)Cc2ccccc2F)CC1 (configuration not stated)	5
CCC(=O)Nc1cccc(-c2cn3ccc(C)cc3n2)c1	-12
Cc1ccc(C)n1NC(=O)c1ccccc1O	-95*
O=C(NCc1cccnc1Oc1ccccc1F)c1ccc2n[nH]nc2c1	3
Clc1ccccc1CSc1nc2ccccc2[nH]1	-37
CC(C)c1ccc2c(c1)C(N1CCN(CCO)CC1)Cc1ccc(F)cc1S2 (configuration not stated)	-66
Cc1nn(CC(=O)NCCC(C)C)c(=O)c2nc(-c3ccccc3)sc12	12
Cc1nn(C)cc1NC(=O)c1ccc(=O)n(CC(=O)NC2CCCCC2)c1	-21
COc1nc(C)c(CC(=O)N2C[C@@H](c3ccccc3F)[C@@]3(CCCC(=O)N3)C2)c(OC)n1	-23
COc1ncccc1-c1ccc(NC(=O)c2cccnc2)c(C)c1	-85*
CC(=O)Nc1cc(C2CCCN(C(C)=O)C2)nc2c1c(C)nn2C(C)C (configuration not stated)	23
Cc1ccccc1C(=O)N1CCN(S(=O)(=O)c2cc3c4c(c2)CCN4C(=O)CC3)CC1	52
COc1ccc(C2c3[nH]c4ccccc4c3CCN2C(=O)c2ccncc2)cc1 (configuration not stated)	117
CC(C)c1cc(C(=O)N2CCCC(c3[nH]ncc3-c3ccccc3)C2)on1 (configuration not stated)	-4
CC(c1ccc(-c2nc3ccccc3n2CCO)cc1)N1CCOCC1 (configuration not stated)	-6
COc1ccccc1C(=O)Nc1ccc(-c2nc(-c3ccccc3)co2)cc1	-26
Cc1noc([C@H]2C[C@@H]3CCN(S(=O)(=O)N(C)C)C[C@@H]3O2)n1	92
CC(C)C(Cn1ccnc1)NCC(=O)Nc1ccc(Cl)cc1F (configuration not stated)	2
SMILES	Tg IFNy HTS
CC1CCCCN1CCNC(=O)c1csc(-c2ccc(N3CCCC3)nc2)n1 (configuration not stated)	-46
O=C(/C=C/c1ccccc1)/C=C/c1ccccc1	-98*
COc1cccc(-c2nccn2C(C)Cn2cncn2)c1OC (configuration not stated)	-4
O=c1[nH]ccc2c1c(=O)[nH]c1ccccc12	-100*
CC(C)c1nc(C2(S(=O)(=O)c3ccccc3)CC2)n(-c2ccccn2)n1	-2
Cc1oc(-c2cccc(Cl)c2)nc1CNS(=O)(=O)c1ccc(F)cc1	-57
COc1ccc(C[C@H]2CN(C3CCOCC3)CC[C@H]2OCC2CC2)cc1	-8
CCCCOc1ccc(CNC(=O)Cn2ncc3c(N4CCCCCC4)ncnc32)cc1	-99*
Cc1ccc(Nc2nc(C(=O)Nc3cccc(Cl)c3)nc3ccccc23)cc1	5
COc1ccc2c(c1)CC(NC1CCN(S(C)(=O)=O)CC1)CC2 (configuration not stated)	4
O=C(N(c1ccccc1)c1ccc(F)cc1)C12CC3CC(CC(C3)C1)C2	-83*
O=C1CCc2cc(NC(=O)C3CCC3)ccc2N1	4
OC(CN1CCOCC1)c1ccc(-c2ccc(F)cc2Cl)cc1 (configuration not stated)	-12
COc1ccc(NC(=O)COC(C)C)cc1NC(=O)c1ccccc1	3
COc1ccc(-c2nc(CCNC(=O)c3ccccc3F)cs2)cc1	412
CCn1c(=O)c(-c2nc(-c3cccc(C)c3)no2)c(O)c2ccc(F)cc21	66
O=[N+]([O-])c1cc(/C=N/n2cnnc2)ccc1N1CCCC1	-90*
CCn1c(C2CCN(Cc3cccc(C(=O)OC)n3)CC2)nn(C)c1=O	8
CCNC(=O)C1CCN(C(=O)CSc2n[nH]c(CC)n2)C1 (configuration not stated)	26
CCc1ccc(NC(=O)N2CCC3(CC2)c2cccn2-c2ccc(C)cc2N3CC)cc1	-47
CC(=O)Nc1ccc(C23CC4CC(CC(C4)C2)C3)c(C)c1	-57

From PubChem BioAssay
